WRN helicase inh-1 = blocks human WRN helicase | Q14191 | WRN helicase unwinding, fluorescent forked duplex, kinetic | Potency, µM (doses to about 114 µM), for inactives: at the top dose activity change, negative = inhibition, actives largely listed as inhibitors | 360,000 tested, 0.46% active | AID 651768; further: potency means the concentration at half of the fitted maximal effect; on the % scale 0 is the no-effect control and ±100 the full control effect; nearly all actives have a fitted effect of over 55% in size
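Kinetic red-fluorescence monitoring (525/598 nm) tracks WRN helicase activity after 100 nM fluorophore-quencher forked duplex and 2 mM ATP are added to 20 nM enzyme pretreated 15 min at room temperature with compound.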
POLB inh = blocks human DNA polymerase beta activity | P06746 | Pol beta primer extension/strand displacement, fluorescence kinetic | Potency, µM (doses to about 114 µM), without a hit: at the highest dose activity change, negative = inhibition, hits mostly inhibitors | 340,000 tested, 1.3% active; further: potency means the concentration at half of the fitted maximal effect; on the % scale 0 is the no-effect control and ±100 the full control effect
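Enzyme-only controls used 10 nM Pol beta; buffer lacking enzyme served as negative control. Compound preincubated 15 min, then 50 nM substrate added; 0 and 10 min reads at room temperature.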
Pol iota inh = DNA polymerase iota (human) inhibition; Q9UNA4; Pol iota fluorescent replication assay, 10 min; Potency, µM (series often up to 115 µM), inactives show at the highest dose activity, negative = inhibition, most hits filed as inhibitors; 390,000 tested, 1% active; AID 588590; further: potency means the concentration at half of the fitted maximal effect
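Fluorescent replication assay read twice, at 0 min and 10 min after adding 50 nM (final) substrate. Enzyme (10 nM) and compounds were first incubated 15 min at room temperature; enzyme-free buffer wells were negative controls.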
PI5P4Ka inh = blocks human PI5P4K alpha kinase activity | P48426 | 330,000 tested, 1.2% active | PI5P4Kalpha enzyme, ADP-Glo luminescence, 60 min; stronger effect = lower value | AID 652105 | max response, %; active means max response of -50% or lower; inconclusive means between -30% and -50%; inactive means -30% or higher; further: value at the top dose of about 77 µM; on the % scale 0 is the no-effect control and ±100 the full control effect
Target sequence (P48426 whole entry, looked up): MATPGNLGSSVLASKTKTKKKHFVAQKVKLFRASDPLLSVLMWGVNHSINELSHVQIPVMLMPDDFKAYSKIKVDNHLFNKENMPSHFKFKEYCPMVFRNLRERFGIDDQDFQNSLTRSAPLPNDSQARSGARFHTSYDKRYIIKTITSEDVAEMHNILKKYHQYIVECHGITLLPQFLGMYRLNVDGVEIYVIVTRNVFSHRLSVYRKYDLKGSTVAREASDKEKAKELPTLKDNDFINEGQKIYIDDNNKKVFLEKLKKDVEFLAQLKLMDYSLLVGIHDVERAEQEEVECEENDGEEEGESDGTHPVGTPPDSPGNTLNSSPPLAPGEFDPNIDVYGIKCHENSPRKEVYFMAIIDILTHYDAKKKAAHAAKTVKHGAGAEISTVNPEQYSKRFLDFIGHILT
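PI5P4Kalpha ADP-Glo assay; 5 microM ATP final; 60 min RT reaction; HEPES pH 7.4/EGTA/CHAPS, 5% DMSO; controls lacking substrate or enzyme; luminescent end-point.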
Pol eta inh-1 = inhibitors of human DNA polymerase eta; AID 588591; recombinant Pol eta, fluorescent DNA replication assay; Potency, µM (top dose mostly 114 µM), without a hit: top-dose activity change, negative = inhibition, usual class: inhibitors; 390,000 tested, 1.2% active; Q9Y253; further: potency means the concentration at half of the fitted maximal effect; on the % scale 0 is the no-effect control and ±100 the full control effect
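Fluorescent replication assay: 50 nM final substrate added after a 15 min room-temperature compound preincubation with 10 nM enzyme. Signal taken at 0 min and again at 10 min.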
Pol kappa inh-1 = inhibitors of human DNA polymerase kappa. purified Pol kappa, fluorescent DNA synthesis assay, 10 min. Potency, µM (highest dose often 107 µM), inactives show top-dose activity, negative = inhibition, hits mostly inhibitors. 400,000 tested, 0.53% active. Q9UBT6. AID 588579; further: potency means the concentration at half of the fitted maximal effect; on the % scale 0 is the no-effect control and ±100 the full control effect
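Kinetic fluorescence readout at 0 and 10 min followed reaction start with substrate at 50 nM final. Beforehand, enzyme (10 nM Pol kappa) stood 15 min with compound at room temperature; buffer-only wells were negative controls.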
POLI cherry-pick = Inhibitors of human DNA polymerase iota, confirmation | shares compounds with Pol kappa inh-1 | Pol iota primer extension, TAMRA/BHQ fluorescence | Potency, µM, actives largely listed as inhibitors | 1,500 tested, 77% active | AID 720496; further: potency means the concentration at half of the fitted maximal effect
GALK inh confirm = galactokinase (human) inhibition, confirmation. Potency, µM (highest dose often 115 µM), for inactives: at the top dose activity, negative = inhibition, hits mostly inhibitors. purified GALK, Kinase-Glo ATP depletion luminescence. shares compounds with Pol eta inh-1. 150 tested, 70% active
Target sequence (P51570 whole entry, looked up): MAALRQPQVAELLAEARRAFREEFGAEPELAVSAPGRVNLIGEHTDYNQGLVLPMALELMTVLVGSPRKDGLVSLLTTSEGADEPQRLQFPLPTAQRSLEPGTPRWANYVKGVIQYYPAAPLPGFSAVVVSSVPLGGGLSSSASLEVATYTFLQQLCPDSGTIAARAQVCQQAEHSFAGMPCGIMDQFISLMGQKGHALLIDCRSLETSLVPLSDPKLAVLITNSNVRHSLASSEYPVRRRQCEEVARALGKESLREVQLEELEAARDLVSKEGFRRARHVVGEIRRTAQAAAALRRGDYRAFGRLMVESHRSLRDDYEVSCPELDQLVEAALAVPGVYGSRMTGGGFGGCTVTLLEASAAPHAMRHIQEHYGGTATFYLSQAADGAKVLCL
GALK redox cs = redox cycling activity in phenol red-HRP assay. shares compounds with Pol eta inh-1. Phenol red-HRP H2O2 redox cycling, absorbance 600 nm. Potency, µM (highest dose often 115 µM), for the others: top-dose activity change, negative = H2O2 signal, hits mostly inhibitors. 150 tested, 40% active. AID 2035
HEK293 tox = HEK-293 cytotoxicity, GALK inhibitor secondary. Potency, µM (top dose mostly 46.1 µM), for the others: at the highest dose activity change, negative = cytotoxicity, most hits filed as inhibitors. shares compounds with Pol eta inh-1. 170 tested, 10% active. HEK-293 viability, ATP luminescence (CellTiter-Glo), 24/48 h; further: potency means the concentration at half of the fitted maximal effect; on the % scale 0 is the no-effect control and ±100 the full control effect
Pol kappa inh-2 = Pol kappa (human) inhibition, cherry-pick confirmation | 920 tested, 76% active | Potency, µM, most hits filed as inhibitors | shares compounds with Pol eta inh-1 | purified Pol-kappa, fluorescent strand-displacement substrate; further: potency means the concentration at half of the fitted maximal effect
Pol eta inh-2 = Pol eta (human) inhibition, cherry-pick confirmation. 2,600 tested, 64% active. shares compounds with Pol eta inh-1. Pol eta primer extension, TAMRA/BHQ fluorescence, 10 min. Potency, µM, hits mostly inhibitors. AID 720502; further: potency means the concentration at half of the fitted maximal effect
WRN helicase inh-2 = WRN helicase inhibition, cherry-pick retest; Potency, µM (doses to about 57.1 µM), inactives show at the highest dose activity, negative = inhibition, hits mostly inhibitors; shares compounds with WRN helicase inh-1; 610 tested, 63% active; WRN helicase DNA unwinding, fluorescence kinetic; further: potency means the concentration at half of the fitted maximal effect; nearly all actives have a fitted effect of over 65% in size
TO displacement = binds DNA, flagged in WRN inhibitor counterscreen; AID 720499; 610 tested, 10% active; thiazole orange DNA binding displacement, fluorescence; shares compounds with WRN helicase inh-1; Potency, µM (highest dose often 57.1 µM), for inactives: at the highest dose activity change, negative = inhibition, actives largely listed as inhibitors;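 further: drop in dye fluorescence marks compound binding to DNA; potency means the concentration at half of the fitted maximal effect; on the % scale 0 is the no-effect control and ±100 the full control effect; nearly all actives have a fitted effect of over 60% in size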
BLM counter = counter-screen for WRN helicase inhibitors: human BLM helicase inhibition. Potency, µM (top dose mostly 57.1 µM), inactives show at the top dose activity change, negative = inhibition, actives largely listed as inhibitors. Recombinant BLM helicase DNA unwinding, red fluorescence. AID 720503. 610 tested, 60% active. shares compounds with WRN helicase inh-1; further: potency means the concentration at half of the fitted maximal effect; nearly all actives have a fitted effect of over 60% in size
ADP-Glo interf = counter-screen for PI5P4K inhibitors: ADP-Glo detection interference, no enzyme | shares compounds with PI5P4Ka inh | ADP-Glo detection counter-screen, luciferase luminescence, no enzyme | Potency, µM (doses to about 76.9 µM), for inactives: top-dose activity change, negative = inhibition, hits mostly inhibitors | 1,100 tested, under 10 active
* hit, by the source's call; ? = inconclusive; . = no result shown; [ ] = remark or other dose. The list is not random: actives were taken first. Their share in the collection is about 2.8%. Unless noted, the call rests on the fitted dose curve; in most records, active means well fitted curve in the direction sought with a large enough effect; inconclusive means small, poorly fitted or top-dose-only effect, or another doubt; inactive means no such curve, though single readings can be large; an effect the other way counts as inactive or inconclusive.

SMILES | WRN helicase inh-1 | POLB inh | Pol iota inh | PI5P4Ka inh | Pol eta inh-1 | Pol kappa inh-1 | Pol eta inh-2 | others
CC1=C(C(=O)Nc2ccccc2)C(c2ccc[nH]2)n2ncnc2N1 (stereo not drawn) | . | 8.91µM* | ? | . | . | ? | 8.49* | POLI cherry-pick=8.44*;Pol kappa inh-2=3.36*;WRN helicase inh-2=7.64µM*;TO displacement=?;BLM counter=1.08µM*
Cc1ccc(C)c(S(=O)(=O)Nc2ccc3oc(C)c(C(=O)O)c3c2)c1 | 56.2µM* | 8.91µM* | 14.1µM* | -95.1* | 10µM* | 79.4µM* | 26.9* | POLI cherry-pick=33.6*;ADP-Glo interf=-5.9%
CCCCN(C(=O)c1cccc(-n2cccc2)c1)c1c(N)n(CCC)c(=O)[nH]c1=O | 56.2µM* | . | 14.1µM* | -60.9* | 15.8µM* | ? | 37.9* | POLI cherry-pick=29.9*;ADP-Glo interf=1.9%
COc1ccc(/C=N/n2nnnc2N)c(OC)c1 | -1.2% | 89.5% | -3.1% | 1.9 | -4.0% | -0.3% | .
CN(CC(=O)Nc1cccc(F)c1)C(=O)c1cccc(-n2cccc2)c1 | 31.6µM* | . | 20µM* | -81.9* | 7.94µM* | ? | 75.7* | POLI cherry-pick=29.9*;ADP-Glo interf=3.8%
CC(C)C(C)NC(=O)CSc1nc2scc(-c3ccco3)c2c(=O)n1-c1ccccc1 (stereo not drawn) | -10.1% | -4.4% | ? | ? | ? | -18.5% | .
O=C(Nc1ccc(S(=O)(=O)Nc2nccs2)cc1)c1nn(-c2ccc(F)cc2)ccc1=O | 50.1µM* | ? | 35.5µM* | -70.1* | 20µM* | 89.1µM* | 42.6* | POLI cherry-pick=67*;ADP-Glo interf=-1.0%
C=CCN1C(=O)/C(=C/c2ccsc2)SC1=S | -1.8% | 11.8% | 1.1% | -2.4 | 1.3% | -17.0% | .
O=C(Nc1cc(SCC(O)CO)cc([N+](=O)[O-])c1)c1ccc(-n2cnnn2)cc1 (stereo not drawn) | ? | ? | ? | 6.7 | -16.5% | -29.3% | . | WRN helicase inh-2=?;TO displacement=-26.8%;BLM counter=?
C/C=C/c1ccc(OCCCNC(C)CC)c(OC)c1 (stereo not drawn) | ? | 0.0% | 8.7% | 6.2 | 7.3% | -0.2% | . | WRN helicase inh-2=2.2%;TO displacement=-2.5%;BLM counter=2.9%
CCc1[nH]c(=O)[nH]c1C(C)S(=O)(=O)c1ccc(C)cc1 (stereo not drawn) | ? | 0.9% | 52.3% | -4.3 | -7.9% | -5.2% | . | WRN helicase inh-2=1.7%;TO displacement=1.1%;BLM counter=?
O=S1(=O)CC(N2CCN(CC3CC3)CC2)CN1C1CCCCC1 (stereo not drawn) | 9.7% | . | . | 1.7 | . | . | .
COc1ccc(NC(=S)NC(=O)/C=C/c2ccco2)c(OC)c1 | -7.2% | 12.7% | -14.5% | -3.2 | -5.2% | -17.5% | .
COc1cc(Br)cc(CNc2ccc(F)c([N+](=O)[O-])c2)c1O | -9.0% | -0.6% | 14.8% | -28.2 | -15.6% | -7.3% | . | ADP-Glo interf=0.4%
O=c1ccc(=O)n(CCc2ccccn2)[nH]1 | 4.4% | . | -18.4% | 0.6 | -12.6% | -4.1% | .
CCCN(C(=O)c1cccc(-n2cccc2)c1)c1c(N)n(Cc2ccccc2)c(=O)[nH]c1=O | 50.1µM* | . | 10µM* | -88.2* | 11.2µM* | 28.2µM* | 42.6* | POLI cherry-pick=29.9*;ADP-Glo interf=-8.2%
COc1cccc(C(=O)OCC(=O)Nc2sc3c(c2C(N)=O)CCC3)c1O | ? | . | 20µM* | -51.5* | 22.4µM* | 79.4µM* | 30.1* | POLI cherry-pick=42.3*;Pol kappa inh-2=26.7*;ADP-Glo interf=3.5%
O=c1[nH]c(Nc2ccccc2Cl)cc2ccccc12 | 12.1% | . | 0.5% | 2.3 | -13.9% | -7.6% | .
COc1ccc(C(=O)Nc2nc(-c3ccc([N+](=O)[O-])cc3)c(-c3ccc(OC)cc3)s2)cc1 | ? | 68.2% | -5.8% | 6.6 | ? | ? | . | WRN helicase inh-2=-11.2%;TO displacement=5.4%;BLM counter=-11.4%
COc1ccc2nc(C)cc(SCC(=O)NNC(=O)COc3ccc(C)cc3)c2c1 | 1.4% | ? | 18.6% | 7.9 | -4.9% | -4.9% | .
COC1=C(N)C(=O)c2nc(C)ccc2C1=O | -32.6% | . | 17.8µM* | -4.3 | 8.91µM* | ? | 30.1* | POLI cherry-pick=23.8*;Pol kappa inh-2=18.9*
CCOC(=O)c1ccc(NC(=O)c2cccc(S(=O)(=O)N3CCN(C(C)=O)CC3)c2)cc1 | 10.2% | 16.4% | 24.2% | 1.8 | -15.8% | 5.6% | .
O=C(N/N=C/c1cccc2ccccc12)c1ccncc1 | 11.2% | 20.1% | 2.7% | -9.2 | -2.8% | -10.9% | .
Cc1cccc(N2NC(=O)/C(=C/c3ccc(-c4ccc(Cl)c(C(=O)O)c4)o3)C2=O)c1 | 39.8µM* | 25.1µM* | 3.55µM* | ? | 6.31µM* | 35.5µM* | 16.9* | POLI cherry-pick=33.6*;WRN helicase inh-2=9.61µM*;TO displacement=?;BLM counter=9.61µM*
COc1cc(NC(=O)c2noc3c2CCC3)c(OC)cc1Cl | ? | 10µM* | ? | . | 17.8µM* | 31.6µM* | 37.9* | POLI cherry-pick=37.7*;WRN helicase inh-2=?;TO displacement=-4.7%;BLM counter=21.5µM*

Bioassay records from PubChem BioAssay.
